Screening results: PubChem, several laboratories
A selection: hits, their analogues and other compounds. The true share with any hit is near 4.6%.
PfHsp90 yeast 2: growth inhibition of PfHsp90-expressing yeast, primary screen, antimalarial PfHsp90 inhibitor project, S. cerevisiae, BacTiter-Glo luminescence, single point, set 2 | BacTiter-Glo ATP, 48 h; yeast lacking PDR1 and PDR3 efflux regulators | inhibition, % at 9.4 µM | 310,000 compounds, 0.32% hits | AID 504621, 2011;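 active = every replicate shows inhibition above about 80%, whatever the replicate mean, limit read from the data; inconclusive = mean inhibition reaches the set limit but some replicate falls short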;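 note: 0% = DMSO neutral controls and 100% = 20 µM radicicol positive controls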
SKKanGAS inh: S. pyogenes SKKanGAS growth inhibitors in kanamycin, primary screen, streptokinase expression inhibitor project, SKKanGAS strain, BacTiter-Glo luminescence | 300,000 compounds, 1.3% hits | inhibition, % at 7.5 µM | 6 h;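 active = mean replicate score, as percent of positive control median, at least 50; inconclusive = mean below 50 but one replicate at or above 50; inactive = mean and every replicate below 50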;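 note: strain carries kanamycin resistance gene driven by streptokinase promoter and grows in 40 µg/ml kanamycin; loss of luminescence reflects streptokinase promoter inhibition or plain growth inhibition; 0% = median of DMSO wells and 100% = positive control at its reference dose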
TIM10 inh: growth inhibitors of isogenic TIM10 control yeast, primary screen, counter-screen for tim10-1 yeast inhibitor project, luminescence, uHTS; S. cerevisiae TIM10 strain growth, BacTiter-Glo luminescence, 24 h; inhibition, % at 10 µM; 330,000 compounds, 1.4% hits; AID 463195, 2010;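 active = inhibition of 40% or more at the single tested concentration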;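 note: wild-type TIM10 isogenic control strain grown at permissive 25 °C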
V-ATPase pH: regulators of yeast V-ATPase proton pumping, primary screen, pHLuorin cytosolic pH fluorescence. S. cerevisiae. response, % at 10 µM. 350,000 compounds, 0.37% hits. AID 504577, 2011; in the data active = response mostly above about 7.3%, no sharp cut-off; inactive = mostly below about 5.4%; note: actives read high
tim23-1 inh: growth inhibitors of tim23-1 mutant yeast, primary screen, luminescence, uHTS. S. cerevisiae tim23-1 growth, BacTiter-Glo luminescence, 24 h. 330,000 compounds, 1.3% hits. inhibition, % at 20 µM;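 active = growth inhibition of the mutant yeast at or above 50%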;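 note: temperature-sensitive mutant grown at 25 °C; plate controls were DMSO-treated mutant yeast for no effect and medium wells lacking yeast for full effect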
tim10-1 inh: growth inhibitors of tim10-1 mutant yeast, primary screen, luminescence, uHTS; 330,000 compounds, 2.2% hits; AID 463190, 2010; inhibition, % at 20 µM; S. cerevisiae tim10-1 ts strain growth, BacTiter-Glo, 24 h;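 active = inhibition of at least 40%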;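 note: mutant grown at 25 °C; 0% = DMSO wells with yeast and 100% = wells holding no yeast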
tim10 confirm: growth inhibitors of wild-type TIM10 yeast, confirmation, counter-screen for tim10-1 synthetic lethality project, single concentration, luminescence, S. cerevisiae; 4,600 compounds, 63% hits; inhibition, % at 10 µM; S. cerevisiae tim10 strain growth, BacTiter-Glo luminescence, 24 h; AID 463215, 2010; shares compounds with TIM10 inh;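 active = inhibition of yeast growth at or above a set limit in either of two replicates at 10 µM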;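 note: this counterscreen used the strain with wild-type TIM10; 0% = yeast with DMSO and 100% = medium wells lacking yeast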
An asterisk follows results filed as active; ? = inconclusive; · = no result shown.

SMILES	PfHsp90 yeast 2	SKKanGAS inh	TIM10 inh	V-ATPase pH	tim23-1 inh	tim10-1 inh	tim10 confirm
CCOc1ccc(C2CC(c3ccc(F)cc3)n3ncnc3N2)cc1 (stereo not drawn)	-9	4	40*	1	47	22	42*
O=C(N/N=C/c1sc2ccccc2c1O)c1ccccc1	100*	90*	40*	4	45	34	7
O=C(O)c1ccc(N=NN2CCCCCC2)cc1	-5	-6	0	-1	4	1	·
CCOC(=O)Nc1cccc(NC(=O)c2cc(OC)cc(OC)c2)c1	18	-16	41*	-2	49	22	11
O=C(c1ccc([N+](=O)[O-])o1)N1CCN(Cc2ccccc2)CC1	-12	13	43*	0	40	33	38*
FC(F)(F)c1ccc(NC(=S)NCc2ccccc2)cc1	0	32	45*	-1	43	36	47*
C/C(CCC(C)C)=N\Nc1ccc(S(N)(=O)=O)cc1[N+](=O)[O-]	18	13	75*	3	34	15	26
Cc1ccc(S(=O)(=O)c2nc(Nc3ccccc3)sc2Cl)cc1	·	6	·	-2	·	·	·
O=S(=O)(c1cccc(F)c1)N1CCN(Cc2cc3c(cc2Br)OCCO3)CC1	-10	·	18	2	42	12	·
CN(C)S(=O)(=O)c1cccc(NC(=S)NC2CCCCC2)c1	·	-3	14	2	17	26	·
COC(=O)C1=C(N)Oc2cc(N(C)C)ccc2C1c1ccccc1OC (stereo not drawn)	-6	-18	42*	1	21	29	-1
CCN1CCN(CCCNC(=O)c2cc3cc4ccc(OC)cc4nc3o2)CC1	-33	4	11	-1	39	16	·
CC(C)(C)c1cc(-n2ccnc2)n2ncc(-c3ccc(Cl)cc3)c2n1	29	13	-4	-6	0	16	·
CCN(CC)CCN(C(=O)c1ccc2c(c1)CCCC2)c1nc2c(C)cccc2s1	4	5	40*	-3	48	39	12
Cc1cc(Br)c(OCc2ccc(C(=O)N/N=C3\CC4CC=CC34)cc2)c(Br)c1 (stereo not drawn)	11	68*	42*	-1	45	17	44*
O[C@@H]1CN(Cc2ccc(-n3cccn3)cc2)CC[C@H]1N1CCN(c2ccccc2F)CC1	-9	1	-5	0	5	-21	·
CCCc1ccc(Oc2cn[nH]c2-c2ccc(O)cc2O)cc1	?	·	44*	-1	-36	4	72*
CCOc1ccc(-n2cnc3scc(-c4ccc(OC)c(OC)c4)c3c2=O)cc1	·	5	41*	1	27	36	16
CCOC(=O)c1nc(Nc2ccc(N3CCC(C)CC3)cc2)c2ccccc2n1	-6	17	21	-1	41	29	·
CC(C)COC(=O)C(C#N)c1nc2ccccc2nc1N1CCN(Cc2ccc3c(c2)OCO3)CC1 (stereo not drawn)	-9	8	49*	4	25	35	39*
CCN(CC)c1ccc(C(=S)NC2CCCCC2)cc1	-1	0	46*	-2	24	32	28
COc1ccc(-c2nnc(SCC(=O)Nc3cc(C)on3)o2)cc1	7	0	3	-5	-12	-16	·
O=C(CNc1ccc(F)cc1)N/N=C/c1c(O)ccc2ccccc12	-3	96*	44*	-1	39	-8	42*
Nc1ncnc2c1ncn2-c1ccccc1Cl	-6	·	·	0	·	·	·
Cc1ccc(C)c2nc3sc(C(=O)N4CCCc5ccccc54)c(N)c3cc12	-1	-9	46*	-1	41	36	29
SMILES	PfHsp90 yeast 2	SKKanGAS inh	TIM10 inh	V-ATPase pH	tim23-1 inh	tim10-1 inh	tim10 confirm
CN(C)CCCN(C(=O)c1ccc(S(=O)(=O)N(C)C)cc1)c1nc2cc3c(cc2s1)OCO3	4	0	25	-5	7	19	·
Cc1ccnc(NC(=O)C(Cc2ccccc2)NC(=O)c2ccccc2)c1 (stereo not drawn)	8	·	6	-2	26	28	·
O=C(CC12CC3CC(CC(C3)C1)C2)N/N=C\c1ccc[nH]1	6	6	46*	3	36	32	34*
Cn1c(=O)[nH]c2ccc([N+](=O)[O-])nc21	-25	0	-2	2	5	0	·
NS(=O)(=O)c1cccc(NC(=O)CCSc2ccccc2Cl)c1	-1	-1	11	5	-1	1	·
CN(C)CCCn1c(SCC(=O)Nc2nc(-c3cccc(Br)c3)cs2)nc2ccccc2c1=O	-22	97*	43*	-7	-10	23	25
COc1ccc(-c2cn3cccnc3n2)cc1Br	23	1	46*	0	38	-1	55*
C=CCOC(=O)C(C#N)c1nc2ccccc2nc1N1CCN(c2ccccc2OC)CC1 (stereo not drawn)	-28	25	16	-1	29	31	·
CCC1CCC(NC(=O)Nc2cccc(OC)c2)CC1 (stereo not drawn)	-10	-2	45*	1	25	30	24
O=C(Cc1ccc(Cl)c(Cl)c1)Nc1ccc2[nH]c(=O)[nH]c2c1	·	2	0	1	-26	6	·
O=C(NC(=S)NC12CC3CC(CC(C3)C1)C2)c1ccc(F)cc1	·	·	44*	·	47	20	48*
CN1CCN(c2nc3c(c(=O)[nH]c(=O)n3C)n2Cc2ccc(Cl)cc2)CC1	-4	-4	3	5	6	-7	·
CC(C)c1ccc(-c2nc(N3CCCCCC3)nc3n[nH]c(N)c23)cc1	·	26	22	2	10	14	·
COc1ccc(-c2[nH]ncc2Oc2ccccc2OC)c(O)c1	·	-2	52*	2	46	31	29
CCn1c(SCC(=O)N(C)C2CCCCC2)nc2cc(S(N)(=O)=O)ccc21	12	·	41*	-1	5	-8	9
Cc1ccc(N2CC(C(=O)N3CCCc4ccccc43)CC2=O)cc1 (stereo not drawn)	5	-1	15	-3	29	29	·
COc1ccc(-c2csc(NC(=O)c3cccs3)c2C(=O)O)cc1OC	1	6	14	-1	3	-12	·
CCOC(=O)N1CCN(C(=O)CCCn2c(=S)[nH]c3ccsc3c2=O)CC1	-13	3	-20	-4	3	3	·
O=C(Oc1c(Br)cc(C(=S)N2CCOCC2)cc1Br)c1ccc(Cl)cc1	-41	4	35	-2	27	31	·
